Assay results reported in PubChem BioAssay (NCI).
Several values for one entry are separate records, joined by “and”; a condition that tells them apart may be missing. Identical values can stand only once. This is part of a sample that, as a whole, favours compounds with a hit. Of some 83,000 tested, about 20% had one in any assay.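 Single-concentration screen, 48 h exposure, 96-well plates. Endpoint: percent growth. Below 10 = active.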 Activity calls are given as the source filed them.

Assays:
Experiment in all cases: NCI-60 one-dose screen, 48 h (100 = growth as untreated, 0 = no growth, -100 = all killed)
Conditions in all cases: 10 µM unless noted
SR leukemia = system: SR leukemia
RPMI-8226 leukemia = system: RPMI-8226 leukemia
OVCAR-8 ovarian = system: OVCAR-8 ovarian
OVCAR-5 ovarian = system: OVCAR-5 ovarian
OVCAR-4 ovarian = system: OVCAR-4 ovarian
SK-OV-3 ovarian = system: SK-OV-3 ovarian
IGROV1 ovarian = system: IGROV1 ovarian
OVCAR-3 ovarian = system: OVCAR-3 ovarian
NCI/ADR-RES ovarian = system: NCI/ADR-RES ovarian
HS 578T breast = system: HS 578T breast

Row | SMILES | growth (SR leukemia) | growth (RPMI-8226 leukemia) | growth (OVCAR-8 ovarian) | growth (OVCAR-5 ovarian) | growth (OVCAR-4 ovarian) | growth (SK-OV-3 ovarian) | growth (IGROV1 ovarian) | growth (OVCAR-3 ovarian) | growth (NCI/ADR-RES ovarian) | growth (HS 578T breast)
1 | CCCCCCCCCCCCCCCCC(C(=O)O)C(O)(CC(=O)O)C(=O)O (stereo not drawn) | 90.8% (inactive) and 1.12% (active) | 104% (inactive) and -25.5% (active) | 111% (inactive) | 109% (inactive) and -56.6% (active) | 108% (inactive) and 21.3% (inactive) | 98.3% (inactive) and 36.1% (inactive) | 109% (inactive) and -21.4% (active) | 111% (inactive) and -3.72% (active) | 111% (inactive) and 89.7% (inactive) | –
2 | CCc1cc(C)cc(O)c1 | 102% (inactive) | 106% (inactive) | 105% (inactive) | 106% (inactive) | 112% (inactive) | 102% (inactive) | 92% (inactive) | 126% (inactive) | 111% (inactive) | 110% (inactive)
3 | O=c1[nH]cnc2c1ncn2C1OC(CO)C(O)C1O (stereo not drawn) | 106% (inactive) and 83.5% (inactive) and 88.4% (inactive) | 101% (inactive) and 93.6% (inactive) and 96.5% (inactive) | 106% (inactive) and 100% (inactive) and 103% (inactive) | 116% (inactive) and 114% (inactive) and 96.5% (inactive) | 126% (inactive) and 118% (inactive) and 117% (inactive) | 95.7% (inactive) and 104% (inactive) and 105% (inactive) | 118% (inactive) and 133% (inactive) and 64.6% (inactive) | 113% (inactive) and 111% (inactive) and 107% (inactive) | 99.5% (inactive) and 105% (inactive) and 102% (inactive) | 109% (inactive) and 110% (inactive) and 91.9% (inactive)
4 | Cc1ccc(=O)[nH]n1 | 98.9% (inactive) and 93% (inactive) | 108% (inactive) | 100% (inactive) and 102% (inactive) | 115% (inactive) and 98.4% (inactive) | 112% (inactive) and 122% (inactive) | 111% (inactive) and 112% (inactive) | 106% (inactive) | 106% (inactive) and 107% (inactive) | 103% (inactive) | 105% (inactive) and 93.7% (inactive)
5 | CC(=O)Nc1ccc(S(N)(=O)=O)cc1 | 117% (inactive) and 105% (inactive) | 95.6% (inactive) and 111% (inactive) | 99.5% (inactive) and 97.6% (inactive) | – | 99.4% (inactive) and 105% (inactive) | 95.4% (inactive) and 99.8% (inactive) | 99.5% (inactive) and 97.1% (inactive) | 110% (inactive) and 116% (inactive) | 102% (inactive) and 104% (inactive) | 96.3% (inactive) and 113% (inactive)
6 | ClCCOCCOc1ccc(C2CCCCC2)cc1 | 98.5% (inactive) | 110% (inactive) | 97.1% (inactive) | 95.4% (inactive) | 97.7% (inactive) | 102% (inactive) | 117% (inactive) | 103% (inactive) | 115% (inactive) | 101% (inactive)
7 | CC1CCC2(OC1)OC1CC3C4CC=C5CC(O)CCC5(C)C4CCC3(C)C1C2C (stereo not drawn) | 29.7% (inactive) | 71.4% (inactive) | 102% (inactive) | – | 95.7% (inactive) | 114% (inactive) | 67.5% (inactive) | 105% (inactive) | 114% (inactive) | 86.8% (inactive)
8 | C/C(=C\c1ccccc1)c1ccccn1 | 99.4% (inactive) | 114% (inactive) | 116% (inactive) | 118% (inactive) | 106% (inactive) | 106% (inactive) | 109% (inactive) | 106% (inactive) | 110% (inactive) | 123% (inactive)
9 | O=C(O)CCCl | 83.7% (inactive) | 101% (inactive) | 104% (inactive) | 99.1% (inactive) | 98.8% (inactive) | 118% (inactive) | 107% (inactive) | 115% (inactive) | 108% (inactive) | 96.4% (inactive)
10 | O=C(Cc1ccccc1)c1ccc(O)c(Cl)c1 | 10.2% (inactive) | -6.77% (active) | 43.4% (inactive) | 65.6% (inactive) | 63.5% (inactive) | 101% (inactive) | 60.4% (inactive) | 12.4% (inactive) | 28.5% (inactive) | 37.4% (inactive)
11 | Brc1ccc(SSc2ccc(Br)cc2)cc1 | 57.8% (inactive) | 35.6% (inactive) | 83.9% (inactive) | 90.8% (inactive) | 91.2% (inactive) | 110% (inactive) | 29.3% (inactive) | 85.4% (inactive) | 66.2% (inactive) | 96.9% (inactive)
12 | Nc1cc(N)c(N)cc1N | -7.21% (active) | 89.7% (inactive) | 63.3% (inactive) | – | 25.3% (inactive) | 98.4% (inactive) | 47.6% (inactive) | -55.1% (active) | 59.6% (inactive) | 67.7% (inactive)
13 | NC(=O)NCCCC(N)C(=O)O (stereo not drawn) | 84% (inactive) | 96.5% (inactive) | 98% (inactive) | 113% (inactive) | 112% (inactive) | 100% (inactive) | 91.5% (inactive) | 106% (inactive) | 102% (inactive) | 106% (inactive)
14 | OCCN1CCCCCCC1 | 109% (inactive) | 108% (inactive) | 101% (inactive) | 109% (inactive) | – | 103% (inactive) | 104% (inactive) | 111% (inactive) | 102% (inactive) | 90.8% (inactive)
15 | O=c1n(CC2CO2)c(=O)n(CC2CO2)c(=O)n1CC1CO1 (stereo not drawn) | 17.8% (inactive) | 84.6% (inactive) | 64.4% (inactive) | 108% (inactive) | 100% (inactive) | 68.6% (inactive) | 52.3% (inactive) | 79.2% (inactive) | 72.2% (inactive) | 104% (inactive)
16 | NC(Cc1c[nH]c2ccccc12)C(=O)O (stereo not drawn) | 53.3% (inactive) and 105% (inactive) | 86.6% (inactive) and 103% (inactive) | 58.3% (inactive) and 93.5% (inactive) | 91.7% (inactive) and 103% (inactive) | 108% (inactive) and 102% (inactive) | 106% (inactive) and 105% (inactive) | 105% (inactive) and 120% (inactive) | 120% (inactive) and 107% (inactive) | 105% (inactive) and 111% (inactive) | 115% (inactive) and 95.3% (inactive)
17 | CCCCOc1ccc(Nc2cc(Cl)ccc2C(=O)O)cn1 | 96.1% (inactive) | 57.8% (inactive) and 93.2% (inactive) | 111% (inactive) and 94.6% (inactive) | 110% (inactive) and 101% (inactive) | 92.4% (inactive) | 108% (inactive) | 42.5% (inactive) and 104% (inactive) | 111% (inactive) and 106% (inactive) | 90.4% (inactive) and 97.4% (inactive) | 95.3% (inactive) and 99.2% (inactive)
18 | O=C1CSC2=NCCN12 | 98.3% (inactive) and 49.5% (inactive) | 101% (inactive) and 90.7% (inactive) | 96.4% (inactive) and 107% (inactive) | – | 93.9% (inactive) and 94.2% (inactive) | 105% (inactive) and 124% (inactive) | 106% (inactive) and 101% (inactive) | 102% (inactive) and 122% (inactive) | 94.9% (inactive) and 102% (inactive) | 88.1% (inactive) and 92.9% (inactive)
19 | O=C1OC(c2ccccc2)=N/C1=C\c1ccccc1 | 108% (inactive) | 102% (inactive) | 100% (inactive) | 105% (inactive) | 113% (inactive) | 97.2% (inactive) | 99.1% (inactive) | 111% (inactive) | 99.7% (inactive) | 97.4% (inactive)
20 | CCCCCCCCCCNC(=O)CI | -40.9% (active) | -37.1% (active) | 0.969% (active) | – | -44.1% (active) | 5.75% (active) | -67.4% (active) | -70.3% (active) | 2.88% (active) | 91.3% (inactive)
21 | CCOC(=O)c1c(C)cc(=O)oc1C | 92% (inactive) | 97.9% (inactive) | 111% (inactive) | 101% (inactive) | 108% (inactive) | 103% (inactive) | 99.2% (inactive) | 121% (inactive) | 104% (inactive) | 118% (inactive)
22 | O=CN1CCCCC1 | 119% (inactive) | 177% (inactive) | 117% (inactive) | 104% (inactive) | 108% (inactive) | 113% (inactive) | 124% (inactive) | 112% (inactive) | 103% (inactive) | 114% (inactive)
